This is a sample that favours compounds with a hit; in the whole collection about 2.9% have one here.
PAFAH2 inh: PAFAH2 (human) inhibition | inhibition, % at 3.39 µM | AID 492956 | recombinant PAFAH2, FP-rhodamine activity probe, fluorescence polarization | 0.99% of 340,000 active | Q99487;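 active = inhibition above the mean over all tested compounds plus 3 SD, cut at about 30% in these data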;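 note: inhibitors block probe labeling of enzyme so polarization drops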
PAFAH1B2 inh: blocks human PAF acetylhydrolase 1b catalytic subunit 2; inhibition, % at 3.39 µM; P68402; 1.2% of 340,000 active; recombinant PAFAH1B2, FP-rhodamine activity probe, fluorescence polarization;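 active = inhibition above the mean of all tested compounds plus 3 SD, cut at about 24% in these data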
Target sequence (P68402 whole entry, looked up): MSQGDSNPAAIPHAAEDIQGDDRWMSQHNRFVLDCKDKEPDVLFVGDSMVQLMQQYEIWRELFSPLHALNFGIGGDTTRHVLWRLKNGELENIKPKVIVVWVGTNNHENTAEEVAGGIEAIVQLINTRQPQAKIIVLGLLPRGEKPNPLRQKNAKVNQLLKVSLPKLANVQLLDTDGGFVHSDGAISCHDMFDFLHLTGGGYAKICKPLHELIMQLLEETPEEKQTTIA
PAFAH1B3 inh: PAFAH1B3 (human) inhibition. recombinant PAFAH1B3, FP-rhodamine probe, fluorescence polarization. inhibition, % at 3.39 µM. 0.28% of 340,000 active;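 active = inhibition above the screen-wide average of all tested compounds plus 3 SD, cut at about 25% in these data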
Target sequence (Q15102 whole entry, looked up): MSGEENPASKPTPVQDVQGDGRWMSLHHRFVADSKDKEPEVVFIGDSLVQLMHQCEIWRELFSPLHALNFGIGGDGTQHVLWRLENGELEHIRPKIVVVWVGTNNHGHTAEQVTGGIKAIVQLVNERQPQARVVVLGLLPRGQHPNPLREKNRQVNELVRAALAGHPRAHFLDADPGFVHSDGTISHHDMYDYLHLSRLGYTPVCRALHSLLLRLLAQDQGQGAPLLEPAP
pPAFAH inh: pPAFAH (human) enzyme inhibition. AID 463082. inhibition, % at 3.39 µM. Q13093. 1.5% of 330,000 active. recombinant pPAFAH, FP-rhodamine probe fluorescence polarization;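 active = inhibition above the mean inhibition across the screen plus 3 SD, cut at about 25% in these data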;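 note: inhibitors block binding of the rhodamine activity-based probe so polarization drops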
LYPLA1 counter: counter-screen for PME1 inhibitors: inhibitors of human LYPLA1; AID 2174; 0.16% of 320,000 active; recombinant LYPLA1, FP-Rh probe fluorescence polarization; inhibition, % at 5.9 µM;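 active = inhibition above the mean of all tested compounds plus 3 SD, set per campaign, cut at about 14% in these data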;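 note: inhibitors block serine hydrolase probe labeling of LYPLA1 so polarization falls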
Target sequence (O75608 whole entry, looked up): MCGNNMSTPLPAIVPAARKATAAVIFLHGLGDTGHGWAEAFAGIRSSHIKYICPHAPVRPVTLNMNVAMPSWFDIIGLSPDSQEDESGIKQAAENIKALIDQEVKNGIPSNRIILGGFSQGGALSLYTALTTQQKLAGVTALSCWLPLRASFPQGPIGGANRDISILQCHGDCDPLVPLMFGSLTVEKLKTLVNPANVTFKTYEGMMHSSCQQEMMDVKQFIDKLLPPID
LYPLA2 counter: counter-screen for PME1 inhibitors: inhibitors of human LYPLA2; recombinant LYPLA2, FP-Rh probe fluorescence polarization; 0.38% of 320,000 active; O95372; inhibition, % at 5.9 µM;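 active = inhibition above the screen-wide mean plus 3 SD, limit set per campaign, cut at about 26% in these data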
LYPLA1 confirm: counter-screen for PME1 inhibitors: confirmation of human LYPLA1 inhibitors. recombinant LYPLA1, FP-Rh probe fluorescence polarization. shares compounds with LYPLA1 counter. 69% of 480 active. inhibition, % at 5.9 µM;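 active = mean inhibition across replicates above the hit cutoff set in the primary screen, cut at about 15% in these data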;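 note: loss of FP-Rh probe labeling of LYPLA1 seen as lower polarization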
A number is an active result.

Screening CCOC(=O)C1CC2=C(CCCC2=O)N(Cc2ccccc2)C1=O (stereo unspecified) returned PAFAH2 inh inactive, PAFAH1B2 inh inactive and PAFAH1B3 inh inactive.
CCOC(=O)c1c(NC(=O)CN2CCN(C(=O)c3ccco3)CC2)sc2c1CCCC2 was read as PAFAH2 inh inactive, PAFAH1B2 inh inactive, PAFAH1B3 inh inactive, pPAFAH inh 33.6, LYPLA1 counter inactive and LYPLA2 counter inactive.
O=C(/C=C/c1cccc([N+](=O)[O-])c1)N1CCN(c2ccccc2F)CC1 was read as PAFAH2 inh inactive, PAFAH1B2 inh inactive, PAFAH1B3 inh inactive, pPAFAH inh inactive, LYPLA1 counter inactive and LYPLA2 counter inactive.
For CCCOc1ccc(/C(CC)=N/NC(=O)C2(C)CC2(Br)Br)cc1 (stereo unspecified) the results were PAFAH2 inh inactive, PAFAH1B2 inh inactive, PAFAH1B3 inh inactive, pPAFAH inh inactive, LYPLA1 counter 17.2, LYPLA2 counter 27.9 and LYPLA1 confirm inactive.
`CCN(CC)S(=O)(=O)c1cccc(-c2nnc(SCCOc3ccccc3C)o2)c1` gave PAFAH2 inh inactive, PAFAH1B2 inh inactive, PAFAH1B3 inh inactive, pPAFAH inh inactive, LYPLA1 counter 29.3, LYPLA2 counter inactive and LYPLA1 confirm 34.3.
For COc1ccc(C(=O)c2coc3c2C(=O)C(=O)c2ccccc2-3)cc1 the results were PAFAH2 inh inactive, PAFAH1B2 inh inactive, PAFAH1B3 inh inactive, pPAFAH inh inactive, LYPLA1 counter inactive and LYPLA2 counter inactive.
Screening OC(COc1ccc(Cl)c2ccccc12)CN1CCN(c2ccccn2)CC1 (stereo unspecified) returned PAFAH2 inh inactive, PAFAH1B2 inh inactive, PAFAH1B3 inh inactive, pPAFAH inh inactive, LYPLA1 counter inactive and LYPLA2 counter inactive.
Screening Cc1ccccc1NS(=O)(=O)c1ccc(OCC(=O)NCc2cccnc2)cc1 returned PAFAH2 inh inactive, PAFAH1B2 inh inactive, PAFAH1B3 inh inactive, pPAFAH inh 33, LYPLA1 counter inactive and LYPLA2 counter inactive.
`O=C1OCCC1N1C(=O)c2ccccc2S1(=O)=O` (stereo unspecified) gave PAFAH2 inh inactive, PAFAH1B2 inh inactive, PAFAH1B3 inh inactive, pPAFAH inh inactive, LYPLA1 counter inactive and LYPLA2 counter inactive.
For O=C(COC(=O)C(O)c1ccccc1)NC12CC3CC(CC(C3)C1)C2 (stereo unspecified) the results were PAFAH2 inh inactive, PAFAH1B2 inh inactive, PAFAH1B3 inh inactive, pPAFAH inh inactive, LYPLA1 counter inactive and LYPLA2 counter inactive.
For CCCCSc1n[nH]c(N)n1 the results were PAFAH2 inh inactive, PAFAH1B2 inh inactive, PAFAH1B3 inh inactive, pPAFAH inh inactive, LYPLA1 counter inactive and LYPLA2 counter inactive.
For CCN(CC)S(=O)(=O)c1cccc(-c2nnc(SCCOc3ccccc3)o2)c1 the results were PAFAH2 inh inactive, PAFAH1B2 inh inactive, PAFAH1B3 inh inactive, pPAFAH inh inactive, LYPLA1 counter 41.0, LYPLA2 counter inactive and LYPLA1 confirm 50.6.
CCNC(=S)NNC(=O)c1cc(-c2cccc(OCC)c2)nc2ccccc12 was read as PAFAH2 inh inactive, PAFAH1B2 inh inactive, PAFAH1B3 inh inactive, pPAFAH inh inactive, LYPLA1 counter inactive and LYPLA2 counter inactive.
For COc1ccc(C(=O)N2CCNC(=O)C2)cc1S(=O)(=O)Nc1ccc(Br)cc1 the results were PAFAH2 inh inactive, PAFAH1B2 inh inactive, PAFAH1B3 inh inactive, pPAFAH inh 34.0, LYPLA1 counter inactive and LYPLA2 counter inactive.
O=C(NCCCn1ccnc1)c1ccc2ccccc2c1 was read as PAFAH2 inh inactive, PAFAH1B2 inh inactive, PAFAH1B3 inh inactive, pPAFAH inh inactive, LYPLA1 counter inactive and LYPLA2 counter inactive.
For O=C1CN(c2nc(-c3cccs3)nc3sc4c(c23)CCCC4)CCN1 the results were PAFAH2 inh inactive, PAFAH1B2 inh inactive, PAFAH1B3 inh inactive, pPAFAH inh inactive, LYPLA1 counter inactive and LYPLA2 counter inactive.
CC(C)CC(NC(=O)OC(C)(C)C)C(=O)O (stereo unspecified) was read as PAFAH2 inh inactive, PAFAH1B2 inh inactive, PAFAH1B3 inh inactive, pPAFAH inh inactive, LYPLA1 counter inactive and LYPLA2 counter inactive.
CCOc1ccc(NC(=S)NC(=O)c2c(Br)cnn2C)c([N+](=O)[O-])c1 was read as PAFAH2 inh inactive, PAFAH1B2 inh inactive, PAFAH1B3 inh inactive, pPAFAH inh inactive, LYPLA1 counter 17.6, LYPLA2 counter inactive and LYPLA1 confirm 59.2.
Cc1ccc(-n2c(-c3ccc(Cl)cc3Cl)n[nH]c2=S)cc1 was read as PAFAH2 inh inactive, PAFAH1B2 inh inactive, PAFAH1B3 inh inactive, pPAFAH inh inactive, LYPLA1 counter inactive and LYPLA2 counter inactive.
For O=C(O)C(Cc1c[nH]c2ccccc12)NS(=O)(=O)c1ccccc1 (stereo unspecified) the results were PAFAH2 inh inactive, PAFAH1B2 inh 24.3, PAFAH1B3 inh inactive, pPAFAH inh inactive, LYPLA1 counter inactive and LYPLA2 counter inactive.
O=C(NCCO)c1ccc(Cl)c(Cl)c1 was read as PAFAH2 inh inactive, PAFAH1B2 inh inactive, PAFAH1B3 inh inactive, pPAFAH inh inactive, LYPLA1 counter inactive and LYPLA2 counter inactive.
`CC1CCCN(C(=O)Cc2cn(Cc3cccc(Cl)c3)c3ccccc23)C1` (stereo unspecified) gave PAFAH2 inh inactive, PAFAH1B2 inh inactive, PAFAH1B3 inh inactive, pPAFAH inh inactive, LYPLA1 counter inactive and LYPLA2 counter inactive.
`COc1cc(NC(=O)Nc2ccc(Cl)c(Cl)c2)c(C(=O)O)cc1OC` gave PAFAH2 inh inactive, PAFAH1B2 inh 24.7, PAFAH1B3 inh inactive, pPAFAH inh 30.0, LYPLA1 counter 20.1, LYPLA2 counter inactive and LYPLA1 confirm 18.2.
Screening COc1ccc2nc(NC(=O)c3sc4nc(C)cc(C)c4c3N)sc2c1 returned PAFAH2 inh inactive, PAFAH1B2 inh inactive, PAFAH1B3 inh inactive, pPAFAH inh inactive, LYPLA1 counter 14.6, LYPLA2 counter inactive and LYPLA1 confirm 17.7.
`CN(c1ccccc1)S(=O)(=O)c1nnc(NC(=O)COc2ccccc2)s1` gave PAFAH2 inh inactive, PAFAH1B2 inh inactive, PAFAH1B3 inh inactive, pPAFAH inh inactive, LYPLA1 counter inactive and LYPLA2 counter inactive.
`COc1ccc(N(CC(=O)N2CCN(c3ccccc3)CC2)S(=O)(=O)c2ccc(C)cc2)cc1` gave PAFAH2 inh inactive, PAFAH1B2 inh inactive, PAFAH1B3 inh inactive, pPAFAH inh inactive, LYPLA1 counter inactive and LYPLA2 counter inactive.
For CS(=O)(=O)N1CCN=C1SCc1ccc([N+](=O)[O-])cc1 the results were PAFAH2 inh inactive, PAFAH1B2 inh inactive, PAFAH1B3 inh inactive, pPAFAH inh inactive, LYPLA1 counter active, LYPLA2 counter inactive and LYPLA1 confirm inactive.
Screening CCOC(=O)c1cc(-c2ccccc2)sc1NC(=O)CSc1nnc(N)s1 returned PAFAH2 inh inactive, PAFAH1B2 inh inactive, PAFAH1B3 inh inactive, pPAFAH inh 25.5, LYPLA1 counter inactive and LYPLA2 counter inactive.
Screening COc1cc(NC(=O)CN(c2cc(C)cc(C)c2)S(=O)(=O)c2c(C)[nH]c(=O)[nH]c2=O)cc(OC)c1 returned PAFAH2 inh inactive, PAFAH1B2 inh inactive, PAFAH1B3 inh inactive, pPAFAH inh 24.8, LYPLA1 counter inactive and LYPLA2 counter inactive.
Screening O=C(COC(=O)c1ccc(O)cc1O)Nc1ccc2ccccc2c1 returned PAFAH2 inh inactive, PAFAH1B2 inh inactive, PAFAH1B3 inh inactive, pPAFAH inh inactive, LYPLA1 counter inactive and LYPLA2 counter inactive.
For Cc1ccc(CS(=O)Cc2ccc(C(=O)NCc3ccc4c(c3)OCO4)o2)cc1 (stereo unspecified) the results were PAFAH2 inh inactive, PAFAH1B2 inh inactive, PAFAH1B3 inh inactive, pPAFAH inh inactive, LYPLA1 counter inactive and LYPLA2 counter inactive.

Assay outcomes deposited in PubChem by The Scripps Research Institute Molecular Screening Center.
